Test results as given in PubChem BioAssay AID2289 (National Center for Advancing Translational Sciences (NCATS), 2010).
The campaign covered roughly 340,000 compounds. About 3,300 (0.97%) were called active. Another 9% or so got no clear call; they are omitted. The call rests on the fitted dose curve; in most records, active means well fitted inhibition curve with a large enough effect; inconclusive means small, poorly fitted or top-dose-only effect, or effect the other way; inactive means flat fitted curve, though single readings scatter. The list shows a part of the results.

Assay: qHTS Assay for Modulators of miRNAs and/or Inhibitors of miR-21; further: nearly all actives have a fitted effect of over 55% in size
Details: HeLa miR-21-FLuc reporter, luciferase luminescence, 48 h; actives lower the signal
How it was run: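 Luminescence from a firefly luciferase reporter carrying a miR-21 binding site downstream, stably expressed under a CMV promoter in HeLa cells that make miR-21 endogenously, reports miRNA modulation after 48 h compound exposure up to approximately 40uM final.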
Potency means the concentration at half of the fitted maximal effect.

Potency, active:
CC(=O)Nc1ccc(/C=N/Nc2nc3ccccc3s2)cc1 0.185 µM
Cc1cc(C)c2c(N)c(C(=O)NCC3CCCCC3)sc2n1 6.56 µM
Cc1cccn2c1nc(=S)n2C(=O)c1ccco1 1.04 µM
O=C(Nc1cccc2ccccc12)N1N=CCC1c1ccccc1 (stereo not given) 6.56 µM
Cc1cccc(NC(=O)c2cc(-c3cc(C)ccc3O)n[nH]2)c1 1.04 µM
COCc1ccc(C(=O)N(C)CC2CCCN(CCc3ccc(OC)cc3)C2)o1 (stereo not given) 11.7 µM
Cc1cccc(CCNC(=O)c2ccc3c(c2)nc2n3CCOC2)c1 3.29 µM
O=C(COc1ccc(Cl)cc1)Nc1ccc(-c2nc3cc(Cl)ccc3o2)c(O)c1 7.36 µM
Cc1cc(N(CCO)CCO)ccc1N=Nc1cc(F)ccc1F 9.27 µM
CCSc1ccccc1C(=O)Nc1ccc(-c2nc3ccccc3s2)c(O)c1 3.69 µM
Nc1nc(CSC(=S)N2CCCCC2)nc(Nc2ccccc2)n1 11.7 µM
CCc1ccc(C2=NN(C(C)=O)C(c3ccco3)C2)cc1 (stereo not given) 2.33 µM
O=C(O)c1ccc(N/N=C/C2=Cc3ccccc3OC2)cc1 1.17 µM
Cc1c(-c2nsc(NC(=O)c3cccs3)n2)nnn1-c1ccc(F)cc1 0.521 µM
Cc1nc2cc(NC(=O)Nc3cccc4ccccc34)ccc2n1C 2.93 µM
Cc1[nH]c2ccccc2c1/C=C/c1nc2ccccc2c(=O)[nH]1 1.31 µM
Cc1cccc(N/N=C/c2ccccc2O)c1 10.4 µM
c1ccc(Nc2nnc(-c3cccc4ccccc34)o2)cc1 1.85 µM
Clc1c(CSc2nc3ccccc3o2)nc2sccn12 1.12 µM
Fc1cccc(/C=N/Nc2ncnc3nc[nH]c23)c1 1.65 µM
COc1ccccc1/C=C/C1=NC(=C\N(C)C)/C(=O)O1 14.7 µM
Cc1cccc(OCCCn2c(=O)sc3ccccc32)c1 14.7 µM
CCOC(=O)c1sc(-c2ccc(OC)cc2)cc1N 0.927 µM
COc1ccccc1N1CCN(/N=C\c2ccccc2)CC1 10.4 µM
C=CCn1c(SCC(=O)NCC)nnc1-c1cc2c(s1)CCC(CC)C2 (stereo not given) 7.36 µM
COC(=O)Nc1nnc(/C=C/c2ccc(OC)cc2)s1 4.14 µM
Cc1ccc(O)c(-n2nc3ccccc3n2)c1 11.7 µM
CCC(=O)Nc1ccc2oc(-c3cccnc3)nc2c1 8.26 µM
Cn1c(SCc2c(F)cccc2Cl)nnc1-c1cccs1 6.56 µM
Cc1ccc(-c2nc3ccccc3s2)cc1NC(=S)NC(=O)/C=C/c1ccco1 10.4 µM
Cc1cc(CC(C)C)n(-c2nc3ccccc3c(=O)n2OCC(=O)N(C)C)n1 18.5 µM
c1ccc(COc2ccc(CN3CCN(c4ccccn4)CC3)cc2)cc1 6.56 µM
Cc1cc2ncc(-c3ccccc3)nc2cc1C 0.656 µM
COc1cccc(NC(=O)C(=O)NCC(c2ccc3c(c2)OCO3)N2CCN(C)CC2)c1 (stereo not given) 4.65 µM
COc1ccc(Cn2c(SCC#N)nc3ccc(N4CCOCC4)cc3c2=O)cc1 6.56 µM
Cc1cnc(C(=O)Nc2ccc(C(C)C)cc2)cn1 1.65 µM
Cc1ccc(NC(=O)CC(=O)c2ccccc2)cc1C 11.7 µM
COC(=O)c1c(-c2cccs2)csc1NC(=O)COc1ccccc1 7.36 µM
COc1ccc(-c2nn(-c3ccccc3)cc2C#N)cc1 4.14 µM
CCOC(=O)c1ccc(NC(=O)c2oc3ccc4c(c3c2C)C(=O)CC(C)(CC)O4)cc1 (stereo not given) 0.208 µM
c1ccc(Nc2nnc(-c3cccnc3)s2)cc1 0.261 µM
COC(=O)c1sc(-c2ccc(C(C)(C)C)cc2)cc1NC(=O)CCC(=O)O 5.21 µM
CC(=O)N1N=C(c2ccc(C)cc2)OC1c1ccc(C(C)C)cc1 (stereo not given) 3.29 µM
COc1ccc(N2C(=O)c3ccccc3NC2c2ccc(OC)c(Cn3nnc4ccccc43)c2)cc1 (stereo not given) 5.21 µM
Cc1cc(C)cc(C(=O)NC(=S)Nc2ccc3c(c2)OCCO3)c1 7.36 µM
O=C(/C=C/c1ccc2c(c1)OCCCO2)c1ccccc1O 2.07 µM
Cc1cc(C(=O)CSc2ccccc2)cc(C)c1O 9.27 µM
CCn1c(C)nc2cc(C(=O)NNC(=S)Nc3ccccc3Cl)ccc21 7.36 µM
Cc1cccc(NC(=O)c2ccc3c(c2)OCCO3)c1C 4.65 µM
O=C(Cn1cnc2ccccc2c1=O)c1ccc2ccccc2c1 7.36 µM
C=C(C)Cn1cnc2c(oc3nc4c(cc32)CCCC4)c1=O 1.17 µM
O=C(Nc1ccc2c(c1)ncn2-c1ccccc1)c1ccco1 2.33 µM
O=C(NC(=S)Nc1ccc2ncccc2c1)c1ccccc1 6.56 µM
CCCCOC(=O)Nc1ccc(C(C)C)cc1 11.7 µM
COc1ccccc1C(=O)NC1=NC(c2ccc(Br)cc2)CC(=O)N1 (stereo not given) 1.85 µM
Cc1cccnc1Nc1nc(-c2ccc(O)cc2O)cs1 5.21 µM
COc1cccc(-n2cnc3sc(C)c(C)c3c2=O)c1 11.7 µM
N/C(=N\OC(=O)COc1ccc(Br)cc1Cl)c1ccncc1 0.927 µM
Cc1ccc2cc(CCNC(=O)c3ccco3)c(=O)[nH]c2c1 5.85 µM
CCCNC(=O)c1c(Cl)cnn1-c1ccc(C)cc1 4.14 µM
O=C(O)c1ccc(/C=C/c2ccc3cccc(O)c3n2)cc1 4.14 µM
O=C(O)c1cccc(N/N=C/c2cccc3ccccc23)c1 0.0826 µM
COc1ccc(Nc2nc(N)nc(CSC(=S)N3CCCCC3)n2)cc1 14.7 µM
Cc1ccc(-n2nnc(-c3nsc(NC(=O)c4ccccc4)n3)c2C)cc1 5.21 µM
Cc1c(C)n(CCc2ccccc2)c2ncnc(NCCO)c12 4.14 µM
